For 60 compounds, inhibition results are on record in PubChem BioAssay AID1863 (Southern Research Specialized Biocontainment Screening …, 2009).

Molecules are shown by their SMILES. Several values for one entry are separate records, joined by “and”; a condition that tells them apart may be missing. Equal values may be shown once. The campaign covered roughly 300,000 compounds. About 480 (0.16%) were called active. These entries were drawn from the full list. Results with a measured potency or affinity are listed apart. Values without a mark were called inactive.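 How the source made its calls: active means inhibition over 29.93%, a cutoff 3 SD above the screen mean, later confirmed by dose response; inconclusive means inhibition over 29.93% but no dose response follow-up; inactive means inhibition at most 29.93% or unconfirmed.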

This assay is described as follows: inhibitors of PhoP regulon expression, primary screen, Salmonella Typhimurium, GFP reporter (AID 1863).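 Further: 0% = low Mg2+ inducing control and 100% = high Mg2+ repressing control.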 As to conditions: S. Typhimurium PhoP-regulated promoter GFP reporter, 4 h; at 50 µM; stronger effect = higher value.
As to `Cc1ccc(N2CC(C(=O)Nc3ccccc3C(=O)NC3CCCCC3)CC2=O)cc1` (stereo not given), the inhibition is 3.33%.

As to `CC(NC(=O)CCNC(=O)c1ccccc1Cl)C1CC2CCC1C2` (stereo not given), the inhibition is 10.5%.

For `Cc1cccc(Nc2cc(=O)[nH]c(=O)[nH]2)c1C`, the inhibition was 11.8%.

With `Nc1nc(Cl)nc2c1ncn2[C@@H]1O[C@H](CO)[C@@H](O)[C@H]1O`, the inhibition was -6.56% and 6.76%.

As for `NC(=O)c1ncn([C@@H]2O[C@H](CO)[C@@H](O)[C@H]2O)c1O`, the inhibition is 2.19%.

As to `Nc1ccn([C@@H]2O[C@H](CO)[C@@H](O)[C@@H]2O)c(=O)n1`, the inhibition is -7.73% and -0.16%.

Turning to `Nc1ncnc2c1ncn2[C@@H]1O[C@H](CO)[C@@H](O)[C@H]1O`, the inhibition is 3.62%.

For `Nc1ccn([C@@H]2O[C@H](CO)[C@@H](O)C2O)c(=O)n1` (stereo not given in full), the inhibition is -5.08% and -1.41%.

As for `Nc1cnn(C2OC(CO)C(O)C2O)c(=O)n1` (stereo not given), the inhibition was -3.56%.

For the compound `Cc1cc(C)c(NC(=O)CNC(=O)CN2C(=O)NC3(CCCc4ccccc43)C2=O)c(C)c1` (stereo not given), the inhibition is 0.74%.

Regarding `Cc1cccc(Nc2nccc(N(C)C)c2C#N)c1`, the inhibition was -5.86%.

In the case of `COc1ccc(-c2noc(CCC(=O)NCCN3CCN(c4ccccc4F)CC3)n2)cc1`, the inhibition is -6.34%.

In the case of `O=C(Nc1cccc2ccccc12)N1CC=C(c2ccccc2)CC1`, the inhibition is 8.64%.

For `CC(CN1CCCCC1)C(=O)NN` (stereo not given), the inhibition is 2.4%.

As to `O=C(CNC(=O)c1ccccc1F)N/N=C/c1cn[nH]c1-c1ccccc1`, the inhibition is -11.6%.

As for `Cc1cc(OCC(=O)OCC(=O)N(C)c2c(N)n(Cc3ccccc3)c(=O)[nH]c2=O)ccc1Cl`, the inhibition was -6.01%.

For the compound `O=C(NCC1CCCO1)c1cccnc1Nc1ccccc1F` (stereo not given), the inhibition was 8.77%.

On to `CC1=C(C(=O)Nc2cccc([N+](=O)[O-])c2)C2(CCC(C)CC2)OC1=O` (stereo not given), for which the inhibition is -3.06%.

Turning to `O=C(Cc1ccc(-n2c(=O)[nH]c3ccsc3c2=O)cc1)NCc1cccnc1`, the inhibition is 0.29%.

Regarding `CNC(=S)Nc1cc(C(F)(F)F)ccc1Cl`, the inhibition was 4.05%.

As to `COc1cc(/C=C/C(=O)O)ccc1O`, the inhibition was -9.92%.

As to `COc1cc(/C=C/C(=O)CC(=O)/C=C/c2ccc(O)c(OC)c2)ccc1O`, the inhibition was 8.28%.

Consider `O=C(Cn1c(=O)oc2cc(S(=O)(=O)N3CCCC3)ccc21)Nc1ccccc1Br`, for which the inhibition is -3.67%.

Consider `CCNc1nc(NC(C)C)nc(OCC)n1`, for which the inhibition is -7.28%.

With `CCO[C@@H]1OC(C(=O)N2CCN(Cc3ccc4c(c3)OCO4)CC2)=C[C@H](C2CCCCC2)[C@H]1CCCO`, the inhibition is 2.5%.

As for `CCCCCCCNC(=O)C1(CC2CC(c3ccccc3)=NO2)CCNCC1` (stereo not given), the inhibition was 0.18%.

`CCCCCCCNC(=O)C1(CC2CC(c3cccc(Br)c3)=NO2)CCN(C(=O)C2CCCC2)CC1` (stereo not given): the inhibition is 12.9%.

For the compound `CCCCCCCNC(=O)C1(CC2CC(c3ccc(Cl)cc3)=NO2)CCN(C(=O)C2(C)CC2)CC1` (stereo not given), the inhibition is -5.4%.

As for `CCCCCCCNC(=O)C1(CC2CC(c3cccc(Br)c3)=NO2)CCN(C(=O)OC(C)(C)C)CC1` (stereo not given), the inhibition is -0.33%.

Consider `Cc1ccccc1C(=O)Nc1ccccc1NC(=O)c1ccccc1Br`, for which the inhibition is -5.42%.

For `CCc1nc(C)cn1S(=O)(=O)c1cc(Br)ccc1OC`, the inhibition is 1.41%.

As for `COC(CNC(=O)C(=O)NCC1OCCN1C(=O)c1ccc(Cl)cc1)OC` (stereo not given), the inhibition is 12.8%.

Regarding `CC(C)C[C@H](NC(=O)N1CCn2c1nc1ccccc12)C(=O)NCc1ccco1`, the inhibition is -1.56%.

As for `CCn1ncc([N+](=O)[O-])c1C(=O)Nc1ccc(C)c(C)c1`, the inhibition is -7.66%.

With `Cc1cc2nc(N)sc2cc1C`, the inhibition was 3.73%.

On to `CN(C)c1ccc2nc3ccc(=[N+](C)C)cc-3sc2c1`, for which the inhibition was -2.55%.

As for `CC1(C)Cn2c(nnc2-c2ccccc2)S1`, the inhibition is -3.09%.

For `O=c1[nH]c2ccccc2c(O)c1-c1ccccc1`, the inhibition is 1.77%.

Turning to `CC[n+]1ccccc1/C=C/c1ccc(N(C)C)cc1`, the inhibition was -19.2%.

`CC[n+]1c(/C=C/c2ccc(OC)c(OC)c2)ccc2ccccc21`: the inhibition is -6.54%.

For `CN(CCCS(=O)(=O)[O-])c1ccc(/C=C/c2ccc3ccccc3[n+]2C)cc1`, the inhibition was 0.91%.

In the case of `CN(C)c1ccc(/C=C/c2ccc3ccccc3n2)cc1`, the inhibition is 0.11%.

Take `C[n+]1c(/C=C/c2ccc(O)cc2)ccc2ccccc21`: the inhibition was 18.4%.

For `CN(C)c1ccc(/C=C/c2cccc[n+]2[O-])cc1`, the inhibition was -8.32%.

Consider `Cc1ccc(-n2ccnc(SCC(=O)NC3CCCC3)c2=O)cc1Cl`, for which the inhibition was -4.24%.

Turning to `COc1ccc(OC)c(NC(=O)C2CCN(C(=O)c3cccs3)CC2)c1`, the inhibition was 2.52%.

`O=C(c1cc(F)ccc1F)C1CCCN(C(=O)c2ccco2)C1` (stereo not given): the inhibition was -3.85%.

As for `COc1ccccc1N1CCN(C(=O)Nc2cccc(Cl)c2)CC1`, the inhibition is -5.86%.

Turning to `Cc1c(OCC(=O)NC(Cc2ccc(Cl)cc2)C(=O)O)ccc2c(-c3ccccc3)cc(=O)oc12` (stereo not given), the inhibition was -1.09%.

Consider `COc1cc(/C=C2/CC(C)OC2=O)c([N+](=O)[O-])cc1OC` (stereo not given), for which the inhibition was 0.79%.

On to `Cc1ccsc1C(C(=O)NCc1ccccc1)N(C(=O)c1csnn1)c1ccccc1` (stereo not given), for which the inhibition is 12.3%.

On to `CCc1c(C)nc(N)c(C#N)c1-c1ccccc1`, for which the inhibition was 4.1%.

As to `O=C1CC(c2ccccc2)CC(O)=C1C=Nc1ccccc1` (stereo not given), the inhibition was -10.4%.

For the compound `COc1ccc(C)cc1NC(=O)NNC(=O)C1CCC(C(C)(C)C)CC1` (stereo not given), the inhibition is -7.11%.

Take `CSc1ccc(CN(C)CC(=O)NCc2ccccc2)cc1`: the inhibition is -8.5%.

With `O=C(c1cc2nc(-c3ccco3)cc(C(F)(F)F)n2n1)N1CCN(c2ccc(F)cc2)CC1`, the inhibition is -5.29%.

Consider `CCCCCCCC[n+]1cccc2c3ccccc3ccc21`, for which the inhibition was 0.34%.

As for `CCCCCCCCC[n+]1cccc2c3ccccc3ccc21`, the inhibition was -3.12%.

Take `CCCC[n+]1c2ccccc2cc2ccccc21`: the inhibition is 20.6%.

Take `CCCCC[n+]1cccc2c3ccccc3ccc21`: the inhibition is -3.43%.
